Source: PubChem BioAssay AID1347426 (Functional Genomics Laboratory (NCATS/FGL), 2020)
The campaign covered roughly 31,000 sequences. About 1,400 (4.5%) were called active.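 Rule for the calls: active = median seed-adjusted z-score above 1 or below -1; inactive = the rest.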 This excerpt belongs to a sample that is enriched for actives.

Test: Novel Modifiers of Survival Motor Neuron (SMN) Protein: Gene Identification via Genome-wide siRNA Screen;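 note: luminescence tracks full-length SMN protein made from the SMN2 reporter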
Settings: HEK293T SMN2-luciferase reporter, siRNA knockdown, 72 h; actives lie on both sides
How it was run: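 siRNA screen, 10418 genes ×3 siRNAs; 1 pmol/well, lipid reverse transfection into HEK293T SMN2-luc reporter line. 72 h, 37 °C, 5% CO2; ONE-Glo readout. Data: neg-ctrl normalized, log10, MAD; hit = MAD >1.0 or < -1.0.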
For CCGGGAAAGUAGAAUUACATT against IGF2BP1, the median seed-adjusted z-score was -0.993 (inactive). With GGCUACAAGUAGAGAGUUUTT against ESPL1 the median seed-adjusted z-score was 0.871 (inactive). With CCUUGUCUGUGCUCAAGUATT against USP35 the median seed-adjusted z-score was -0.219 (inactive). With GAAGCUUGAGGAACACGAATT against GOLGB1 the median seed-adjusted z-score was 0.0851 (inactive). In the case of CCUGUAGAUUUGUCAACUATT against RANBP2, the median seed-adjusted z-score was 1.53 (active). In the case of GGAAUGCACCCAGAUCAAATT against TFAP2D, the median seed-adjusted z-score was 0 (inactive). For CGAUCAAUCCAACCGCACATT against MEIS3, the median seed-adjusted z-score was 0.207 (inactive). For GCAGCAAGAAGGUAGCACATT against ZNF598, the median seed-adjusted z-score was -0.303 (inactive). In the case of CUUUGUCAGAGAUCACUUATT against PIPOX, the median seed-adjusted z-score was 1.06 (active). For GGACAGCUACGUGAAGAUUTT against PAK6, the median seed-adjusted z-score was -0.57 (inactive). With GCUCGUUGGGACCAACUAATT against DYNC2H1 the median seed-adjusted z-score was -0.613 (inactive). For AGGAGGUUACGGCACAAAATT against STK11, the median seed-adjusted z-score was 0.348 (inactive). With GAACAAAUCUGCGAGAUCATT against DIRAS2 the median seed-adjusted z-score was -1.25 (active). In the case of GCAGCUUCAUAACCGAAGATT against PARP1, the median seed-adjusted z-score was -0.0913 (inactive). In the case of AGAAGGACGUGUCCAAGGATT against FOXC2, the median seed-adjusted z-score was -0.792 (inactive). With CAUAUAUGAUUGCAUCAAATT against ACTL6A the median seed-adjusted z-score was 1.11 (active). In the case of CGAGCUGACUUCAACAGGATT against STC1, the median seed-adjusted z-score was -1.36 (active). For GUUCCGUACAGAUAAAGGATT against SAE1, the median seed-adjusted z-score was 0.831 (inactive). For CAAGAGCAGUUUAAUAGCATT against BAT3, the median seed-adjusted z-score was 0.567 (inactive). With GCGUGAAUGAGGUGGAUUATT against ETNK2 the median seed-adjusted z-score was -0.74 (inactive). For AGAUGUACAACGACCCAAATT against AGBL4, the median seed-adjusted z-score was 0.487 (inactive). With GGGUGUCUAAAGGUACAUATT against FSD2 the median seed-adjusted z-score was 0.359 (inactive). In the case of GAUCCAAAGUAACUAAACATT against HMGN3, the median seed-adjusted z-score was -0.182 (inactive). With AAACGAUGUUGAUGUCCAATT against ATP6V1E1 the median seed-adjusted z-score was -0.312 (inactive). For ACAAUUAUUGGAAAGAGAATT against SPRYD5, the median seed-adjusted z-score was 0.151 (inactive). In the case of UGGAAUCUGUGGUAAAGAATT against HGS, the median seed-adjusted z-score was 1.16 (active). In the case of AGACCUUCGUGGAAAAAUATT against CDC37, the median seed-adjusted z-score was 0 (inactive). With GGAUUUUACAGGAUAUCUUTT against SPPL2A the median seed-adjusted z-score was -0.358 (inactive). With CUGACAGUGUGGAUCGAUATT against COL12A1 the median seed-adjusted z-score was 0.00422 (inactive). In the case of CCACCACAGAUUUUCCUAUTT against CD300A, the median seed-adjusted z-score was -0.414 (inactive).
